# Laboratory results reported in PubChem BioAssay (NCI).
# About 83,000 compounds went through this panel and 20% of them were active in at least one assay; those are over-represented in the sample as a whole.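 Single-concentration screen, 48 h exposure, 96-well plates. Endpoint: percent growth. Below 10 = active.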 A number with no mark means an inactive call. Activity calls are given as the source filed them.
# Tests used:
# Test in all cases: NCI-60 one-dose screen, 48 h (100 = growth as untreated, 0 = no growth, -100 = all killed)
# Conditions in all cases: 10 µM unless noted
# NCI-H23 lung = test system: NCI-H23 lung
# NCI-H226 lung = test system: NCI-H226 lung
# NCI-H322M lung = test system: NCI-H322M lung
# HOP-62 NSCLC = test system: HOP-62 NSCLC
# HOP-92 NSCLC = test system: HOP-92 NSCLC
# NCI-H522 lung = test system: NCI-H522 lung
# A549/ATCC NSCLC = test system: A549/ATCC NSCLC
# 786-0 renal = test system: 786-0 renal
# DU-145 prostate = test system: DU-145 prostate
# MALME-3M melanoma = test system: MALME-3M melanoma
# MDA-MB-231 breast = test system: MDA-MB-231 breast
# RXF 393 renal = test system: RXF 393 renal
# SF-268 CNS = test system: SF-268 CNS
# SF-295 CNS = test system: SF-295 CNS
# SF-539 CNS = test system: SF-539 CNS
# UACC-257 melanoma = test system: UACC-257 melanoma
# M14 melanoma = test system: M14 melanoma
# COLO 205 colon = test system: COLO 205 colon
# K-562 leukemia = test system: K-562 leukemia
# NCI-H460 lung = test system: NCI-H460 lung
Compound,growth (NCI-H23 lung),growth (NCI-H226 lung),growth (NCI-H322M lung) [%],growth (HOP-62 NSCLC),growth (HOP-92 NSCLC),growth (NCI-H522 lung),growth (A549/ATCC NSCLC),growth (786-0 renal),growth (DU-145 prostate),growth (MALME-3M melanoma),growth (MDA-MB-231 breast),growth (RXF 393 renal),growth (SF-268 CNS),growth (SF-295 CNS),growth (SF-539 CNS),growth (UACC-257 melanoma),growth (M14 melanoma),growth (COLO 205 colon),growth (K-562 leukemia),growth (NCI-H460 lung) [%]
CCOC(=O)c1cnn2c(-c3ccc(Cl)cc3)nc(NCc3ccccc3)nc12,58.4%,89.3%,99.2,93.5%,64.2%,81.5%,84.9%,6.24% (active),44.6%,64.6%,77.5%,40.7%,28.8%,58.9%,10.7%,96.2%,86.8%,–,–,–
COc1cc(NC(=O)c2cccc(-c3cc(=O)c4c(OC)c(OC)c(OC)cc4o3)c2)cc(OC)c1OC,48.8%,58.5%,69.5,37.5%,24.7%,34.7%,–,31.8%,54.3%,56.4%,–,53.2%,67.1%,45%,52.6%,52.8%,–,44.3%,27.6%,–
N#Cc1c(N)nc2c(nnn2-c2cccc(C(F)(F)F)c2)c1N,86.6%,92.4%,89.8,80.5%,77.6%,75.2%,–,101%,99%,121%,78.3%,92.7%,91.9%,95.6%,96.9%,103%,–,104%,–,–
COc1ccc(Nc2ncc(Br)c(NCCCNC(=O)C3CCC3)n2)cc1,31%,21.8%,43.1,10.9%,40%,50.1%,19.8%,24.3%,38.9%,77.7%,-25.7% (active),-41.2% (active),23.4%,30.9%,2.94% (active),74.3%,55.2%,–,23%,–
Oc1[nH]c2ccccc2c1/C=c1/cc2c(c(-c3ccc(F)cc3)n1)=Nc1ccccc1-2,-5.74% (active),19.4%,58.7,-47.3% (active),-17.9% (active),-58% (active),-33.7% (active),-76.8% (active),9.34% (active),-54.5% (active),-4.54% (active),-57.1% (active),15.4%,-19.1% (active),-65.6% (active),20.9%,-36.8% (active),–,2.88% (active),–
COc1ccc(-c2cc(-c3ccc(Nc4nc(Nc5ccccc5)nc(Nc5ccc(Cl)cc5)n4)cc3)nc(N)c2C#N)cc1,-6.72% (active),-60.9% (active),42.2,-31.1% (active),-67.6% (active),-3.64% (active),38.2%,-81% (active),33%,-76.6% (active),-27.4% (active),-12.1% (active),-26.4% (active),34.4%,-54.9% (active),-11.4% (active),–,12.5%,4.07% (active),–
CCOC(=O)C1=C(C)NC(SCc2nnc(-c3ccc(Cl)cc3)o2)=NC1c1ccc(Cl)cc1Cl (stereo not drawn),66%,79%,78.9,82.5%,–,50.2%,53.5%,65.2%,73.1%,72.8%,41.7%,43.4%,73.8%,47.2%,86.4%,68.1%,65.2%,–,–,59.2
C#C[C@]1(O)CC[C@H]2[C@@H]3CC=C4c5sc(N=C(N)N)nc5CC[C@]4(C)[C@H]3CC[C@@]21C,28.5%,35.2%,27.9,-37.5% (active),32.7%,-24.1% (active),-13.1% (active),–,8.62% (active),-76.2% (active),-45.4% (active),-56.6% (active),-15% (active),-56.2% (active),-81.3% (active),-44.8% (active),–,-38.7% (active),-21.1% (active),–
CCN(CC)CCOc1ccc(/C(=C(\C)c2ccc(F)c(OC)c2)c2ccc(Cl)cc2)cc1,25.6%,75.7%,65.7,-4.66% (active),20.4%,26.9%,–,-64.9% (active),41.3%,-81.6% (active),27.9%,–,53%,-21.6% (active),-68.3% (active),12.3%,–,-58.6% (active),-7.49% (active),–
